An excerpt weighted towards active compounds, which were near 14% of everything screened.
HCMV inh – qHTS Assay for inhibitors of the human cytomegalovirus (HCMV); HFF cells, HCMV-luciferase reporter, 72 h; hits give low values; activity change, negative = inhibition, % at 57.5 µM; 4.5% of 410,000 active; in the data active = activity change below about -60%; inconclusive = no clear call, values can overlap the other calls; inactive = above about -39%
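Luciferase read-out from HCMV-luciferase-infected HFFs (MOI 1 PFU/cell) 72 h post infection at 37C; compounds added after 16 h cell attachment; activity normalized between buffer-only basal and Salinomycin (10uM) inhibitor controls.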
Pf growth 48h – Primary qHTS for delayed death inhibitors of the malarial parasite plastid, 48 hour incubation. P. falciparum luciferase growth in erythrocytes, 48 h. Potency, µM (titrated, usually from 28.7 µM), for the others: at the top dose activity change, negative = inhibition, hits mostly inhibitors. 5.9% of 310,000 active. AID 504832, 2011; note: potency is the fitted concentration of half-maximal effect
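A one-generation exposure of luciferase-tagged malaria parasites in RPMI 1640/Albumax erythrocyte culture, 37 C and 5% CO2. Inhibition is inferred from decreased luminescence after adding detection reagent.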
Pf growth 96h – Primary qHTS for delayed death inhibitors of the malarial parasite plastid, 96 hour incubation. AID 504834, 2011. P. falciparum luciferase reporter growth, 96 h. Potency, µM (titrated, usually from 28.7 µM), without a hit: at the top dose activity change, negative = inhibition, actives largely listed as inhibitors. 6.9% of 320,000 active; note: potency is the fitted concentration of half-maximal effect
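Two-generation exposure (96 h) targets delayed-death phenotype. Reporter parasites carrying integrated firefly luciferase, in red cells at 2% hematocrit and 0.05% parasitemia final, kept at 37 C, 5% CO2; luminescence loss indicates inhibition.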
Sm TGR inh – qHTS Assay for the Inhibitors of Schistosoma Mansoni Peroxiredoxins; Schistosoma mansoni thioredoxin glutathione reductase (TGR), Q962Y6; Potency, µM (highest dose often 114 µM), inactives show at the highest dose activity change, negative = inhibition, hits mostly inhibitors; purified TGR, DTNB reduction, TNB absorbance 405 nm; AID 485364, 2010; 3% of 360,000 active; note: potency is the fitted concentration of half-maximal effect; nearly all actives have a fitted effect of over 60% in size
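TGR 20 nM + NADPH 100 uM (dispensed conc.), cpd preinc 15 min RT; start with NADPH (500 uM addition) then DTNB (15 mM addition). Kinetic TNB absorbance, 405 nm filter. Four-parameter Hill fit across titration.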
Giardia FBPA inh – qHTS Assay for Inhibitors of Fructose-1,6-bisphosphate Aldolase from Giardia Lamblia; A8B2U2; purified Giardia FBPA; Potency, µM (top dose mostly 59.6 µM), without a hit: at the highest dose activity, negative = inhibition, usual class: inhibitors; 0.71% of 290,000 active; note: potency is the fitted concentration of half-maximal effect; nearly all actives have a fitted effect of over 55% in size
Target sequence (A8B2U2 whole entry, looked up): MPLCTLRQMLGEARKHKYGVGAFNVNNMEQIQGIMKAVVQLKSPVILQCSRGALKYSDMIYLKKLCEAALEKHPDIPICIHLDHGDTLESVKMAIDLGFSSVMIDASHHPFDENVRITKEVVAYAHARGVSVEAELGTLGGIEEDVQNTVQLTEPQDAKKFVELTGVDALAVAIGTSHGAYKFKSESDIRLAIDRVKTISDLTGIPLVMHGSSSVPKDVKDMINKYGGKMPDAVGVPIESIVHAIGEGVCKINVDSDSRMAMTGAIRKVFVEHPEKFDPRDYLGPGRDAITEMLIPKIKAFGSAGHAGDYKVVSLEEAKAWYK
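Giardia FBPA (40 nM reagent) was preincubated 10 min at RT with compound (up to 57.5 uM final), then substrate plus GAPDH/TPI/NAD/arsenate coupling system with diaphorase/resazurin was added; resorufin fluorescence (525/598 nm) was read after 20 min.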
Active calls of the source: *; ? = inconclusive; . = no result shown. Unless noted, calls come from the whole dose curve; as a rule, active = well fitted curve in the direction sought with a large enough effect; inconclusive = small, poorly fitted or top-dose-only effect, or another doubt; inactive = no such curve, though single readings can be large; an effect the other way counts as inactive or inconclusive. % is set by controls: 0 for no effect and ±100 for the full control effect.

SMILES	HCMV inh	Pf growth 48h	Pf growth 96h	Sm TGR inh	Giardia FBPA inh
COc1cc(OC)c(OC)cc1CNCCc1ccc2c(c1)OCO2	39.0	-6.1%	?	39.8µM*	-24.3%
O=C1C(Cl)=C(NCCc2ccccc2)C(=O)N1CCc1ccccc1	28.6	.	?	-3.0%	7.3%
O=C(CSc1nnc(COc2ccccc2)o1)N1CCCCC1	-18.5	-22.5%	20.3%	6.9%	2.7%
Cc1cc(C)n2nc(CNC(=O)c3c(F)cccc3F)nc2n1	-0.1	.	.	-0.2%	.
O=C(Nc1sccc1C(=O)N1CCOCC1)c1cccnc1	14.8	36.4%	3.29µM*	-30.2%	-3.4%
COc1ccccc1/C=C/C=C1\Oc2c(ccc(O)c2CN2CCN(CCO)CC2)C1=O	-93.4*	-74.4%	?	?	-18.1%
CC(=O)c1ccc(NC(=O)c2ccc3c(c2)nnn3C2CCCC2)cc1	-3.7	.	.	7.6%	.
OC1CCC(Nc2nccc3[nH]c(-c4cccc(C(F)(F)F)c4)nc23)CC1 (stereo not drawn)	4.4	.	.	.	.
CCCCn1c(N)c(N(CC(C)C)C(=O)c2cccc(-n3cnnn3)c2)c(=O)[nH]c1=O	-12.3	-10.5%	13.6%	-4.0%	.
Cc1nc(Cl)c2c(n1)N(CC(N)=O)C(=O)CO2	-29.4	4.0%	0.7%	-5.8%	0.4%
COCCn1c(NC(=S)NC(=O)C23CC4CC(CC(C4)C2)C3)cc(=O)[nH]c1=O	32.2	?	14.7µM*	-3.4%	-12.1%
O=C(CC1(O)C(=O)N(CCc2ccccc2)c2ccc(Br)cc21)c1ccccc1O (stereo not drawn)	-76.6*	.	.	-1.9%	.
NNC(=O)c1ccc(O)cc1O	-23.8	8.4%	-20.6%	2.0%	-4.2%
COC(=O)[C@]12CCCCC=C1N(CCc1ccc(OC)c(OC)c1)C(=O)[C@H](CC(=O)NCC1CCCCC1)C2	-2.8	.	.	.	.
CC(C)COc1ccc(C(=O)NCc2ccco2)cc1	-5.7	11.7µM*	.	?	0.0%
Fc1cccc(CCN2CCNC[C@@H]2Cc2ccccc2)c1	-8.8	.	.	.	.
COc1ccc(C=C2C(=O)c3ccccc3C2=O)cc1O	-31.4	2.0%	11.7µM*	-28.4%	-13.8%
Cc1cc(C)c(S(=O)(=O)Nc2ccccc2)c(C)c1	-23.3	.	.	.	.
CCOc1ccc(NC(=O)CN(C)C(=O)c2c(-c3c(F)cccc3Cl)noc2C)cc1OCC	-17.3	?	1.04µM*	-4.0%	.
Cc1ccc(S(=O)(=O)c2nc(-c3cccc(C)c3)oc2N2CCCCC2)cc1	28.3	.	.	20µM*	.
Cc1cnc(CNC(=O)CC2C(=O)NCCN2Cc2ccccc2C(F)(F)F)cn1 (stereo not drawn)	-17.5	-1.5%	?	11.2µM*	.
COc1ccc(-c2cc(C(F)(F)F)nc(S(=O)(=O)CCCC(=O)Nc3cc(C)on3)n2)cc1OC	47.0	?	?	?	-1.9%
Cc1ccccc1CN1CCN(S(C)(=O)=O)CC1	1.3	0.8%	-1.0%	-3.7%	1.3%
CCCN(C(=O)COC(=O)c1[nH]c(C)c(C(=O)OC)c1C)c1c(N)n(Cc2ccccc2)c(=O)[nH]c1=O	-23.7	14.7µM*	?	-4.1%	.
CCCCCn1c(N2CCN(Cc3ccccc3)CC2)nc2c1c(=O)[nH]c(=O)n2C	-32.6	11.7µM*	?	4.2%	2.9%
SMILES	HCMV inh	Pf growth 48h	Pf growth 96h	Sm TGR inh	Giardia FBPA inh
COc1ccc(C(=O)Nc2ccccc2-c2ccccc2)cc1Cl	?	-9.1%	-10.4%	5.1%	1.1%
COc1ccc(NC(=O)CCc2nc(-c3ccc(C)cc3)no2)cc1Cl	3.2	36.2%	.	4.4%	-0.8%
Cc1ccc(-c2cc(C(=O)Nc3ccccc3C)c3ccccc3n2)o1	-17.5	?	?	10µM*	-25.4%
Cc1ccc(CN2CCCN(Cc3ccc(Cl)cc3)S2(=O)=O)cc1	18.0	36.7%	-0.1%	-1.0%	1.1%
O=C(Nc1ccn(Cc2c(F)c(F)cc(F)c2F)n1)c1cccc(Cn2cc([N+](=O)[O-])cn2)c1	58.3	.	9.28µM*	6.9%	5.1%
CC(C)(C)C(=O)Nc1sc2c(c1C#N)CCN(Cc1ccccc1)C2	25.5	-12.4%	17.0%	-9.4%	-23.0%
OC[C@@H]1OC(O)[C@@H](O)[C@H](O)[C@@H]1O (stereo partly drawn)	.	.	.	.	-2.7%
Cc1ccc(C(=O)COC(=O)C2CC3CCCC(C2)C3=O)cc1[N+](=O)[O-] (stereo not drawn)	-23.7	?	8.2%	0.5%	.
CCn1nc(C)c(CNC(=O)c2ccc(OC3CCN(Cc4ccccn4)CC3)cc2)c1C	-91.0*	-7.4%	48.5%	0.0%	.
C[C@@H]1CCCCO[C@@H](CN(C)S(=O)(=O)c2ccc(Cl)cc2)[C@@H](C)CN([C@H](C)CO)C(=O)c2cc(N(C)C)ccc2O1	22.4	.	.	.	.
Cn1ccc2c(/C=C/c3ccc(F)cc3)cc3c(c21)C1CCC3O1 (stereo not drawn)	-15.9	.	.	.	.
CC1OC2CC(=O)OC2C2=C1C(=O)c1c(O)cccc1C2=O (stereo not drawn)	-106.4*	.	.	.	.
O=C(NCc1ccccc1)C1(CC2CC(c3ccccc3)=NO2)CCNCC1 (stereo not drawn)	-25.6	11.7µM*	?	50.1µM*	.
NS(=O)(=O)c1ccc(N=Nc2c[nH]c(=O)c(O)c2)cc1	-19.1	?	?	8.91µM*	7.06µM*
COC(=O)C1=C2c3[nH]c4ccccc4c3CCN2C(=O)CC1	66.4	.	.	.	.
CCCCCCCCCCCCC/C=C\[C@@H](O)[C@H](CO)NC(C)=O	.	.	.	.	2.0%
COc1ccc2ncc(S(=O)(=O)c3ccccc3)c(N3CCN(c4ccccc4)CC3)c2c1	-67.7*	7.38µM*	13.1µM*	-4.2%	1.4%
O=C(NC1CCCC1)c1nc(-c2ccco2)oc1-c1ccccc1	-34.1	.	.	.	.
Cc1ccccc1C(=O)Nc1ccc2c(C#N)c3nc4ccccc4nc3n2c1	-65.0*	2.2%	0.4%	-25.1%	?
COc1ccc(CC(=O)N2CC3ON=C(c4c(F)cccc4Cl)C3C2)cc1 (stereo not drawn)	52.5	.	.	.	.
Cn1c(SCC(=O)NC2CCCCC2)nnc1-c1cccc(N)c1	11.7	-19.4%	4.15µM*	-1.2%	-7.6%
